Experimental data published in PubChem BioAssay AID778 (Sanford-Burnham Center for Chemical Genomics, 2007).
The campaign covered roughly 96,000 compounds. About 20,000 (21%) were called active. A selection follows. Values without a mark were called inactive.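 How the source made its calls: active means CYP2C19 inhibition above a set limit at 5 µM in the primary screen (cut at about 50% in these data); inactive means the rest.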

What follows are compounds tested against Cytochrome P450 2C19 (Homo sapiens) (UniProt P33261) (assay: blockers of cytochrome P450 2C19 activity – biochemical, luminescence, ADME assay, primary screen (AID 778;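 further: plate controls were negative control wells for no effect and 2.5 mM tranylcypromine positive control for full effect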)). Conditions: CYP2C19 Supersomes, luciferin-H EGE luminescence, 30 min; at 5 µM; hits give high values.
Cytochrome P450 2C19 (Homo sapiens), sequence (P33261 whole entry, looked up): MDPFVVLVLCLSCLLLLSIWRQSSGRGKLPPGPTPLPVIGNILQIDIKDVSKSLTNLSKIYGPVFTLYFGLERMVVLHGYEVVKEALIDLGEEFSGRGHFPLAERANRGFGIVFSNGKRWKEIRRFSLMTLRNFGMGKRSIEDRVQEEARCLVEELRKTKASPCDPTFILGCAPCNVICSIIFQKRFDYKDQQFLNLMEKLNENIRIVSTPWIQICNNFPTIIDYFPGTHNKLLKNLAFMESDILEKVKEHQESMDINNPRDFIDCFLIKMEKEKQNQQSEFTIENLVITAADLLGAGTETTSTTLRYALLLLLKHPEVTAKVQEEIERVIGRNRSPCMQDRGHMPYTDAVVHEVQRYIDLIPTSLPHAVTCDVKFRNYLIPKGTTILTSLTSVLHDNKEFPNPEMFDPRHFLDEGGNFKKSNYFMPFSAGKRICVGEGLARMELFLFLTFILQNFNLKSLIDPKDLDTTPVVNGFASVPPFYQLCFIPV
In the case of Cc1ccc(N(C)C(=O)Oc2cccc3ccc(C)nc23)cc1, the inhibition is reported as 55.4% (active).
CC(=O)c1ccc(OC(NC(=O)Cc2ccccc2)C(Cl)(Cl)Cl)cc1 (stereo not given) was tested, and the inhibition was 83.1% (active).
CCOC(=O)C(O)(c1ccc(N)c(OC)c1)C(F)(F)F (stereo not given) gave an inhibition of 20.4%.
CCC(=NCCCO)c1c(O)n(-c2ccc(OC)cc2)c(=O)[nH]c1=O was tested, and the inhibition was -9.4%.
In the case of CCCCCn1c(=O)c(C(=O)NCc2ccccn2)c(O)c2ccccc21, the inhibition is reported as 26%.
For CCN1c2nc3c(C)cccn3c(=O)c2CC2(C(=O)N(C)C(=O)N(C)C2=O)C1C (stereo not given), the inhibition was -11.5%.
Compound COc1ccccc1-n1c(O)c(C=NC2CC2)c(=O)[nH]c1=O has an inhibition of 42.1%.
For O=C(COc1ccc2ccccc2c1)N1CCN(Cc2ccncc2)CC1, the inhibition was 90.1% (active).
With CN1C2C=C(N(C(=O)c3ccc(Cl)cc3)c3ccccc3)CC1CC2 (stereo not given) the inhibition was 19.9%.
In the case of c1ccc2sc(C3CCCNC3)nc2c1 (stereo not given), the inhibition is reported as -18.4%.
For O=C(CN1CCCCC1)Nc1ccc(Br)cc1C(=O)c1ccccc1Cl, the inhibition was 10.3%.
For NC(=O)Nc1cccc(C(F)(F)F)c1, the inhibition was 26.2%.
Compound CCc1nc2ccccc2c(=O)n1-c1cccc(OC)c1 has an inhibition of 33.5%.
Work on COC(=O)N(c1ccc(OC)cc1)P1(=S)OCCC(C)O1 (stereo not given) yielded an inhibition of 21.5%.
In the case of COc1cc(Cn2c(N)c(C(=O)NCc3ccco3)c3nc4ccccc4nc32)cc(OC)c1OC, the inhibition is reported as 93.2% (active).
In the case of CCC(=O)CC(c1ccc([N+](=O)[O-])cc1)c1c(O)c2ccccc2oc1=O (stereo not given), the inhibition is reported as 1.3%.
Cc1nc2nc(C)c(CCC(=O)N3CCC4(CC3)OCCO4)c(C)n2n1 gave an inhibition of 0%.
Compound CN(C)C(=O)NC(O)C(Cl)(Cl)Cl (stereo not given) has an inhibition of 23.9%.
O=C1/C(=C\c2ccc3c(c2)OCO3)N2CCC1CC2 was tested, and the inhibition was 40%.
CCOc1ccc(C2SCC(=O)Nc3c2c(C)nn3C2CCOC(C)(C)C2)cc1 (stereo not given) showed an inhibition of 7%.
Cc1cc(N2C(=O)C3CCCN3C2c2ccc(Cl)c(Cl)c2)no1 (stereo not given) showed an inhibition of 11.9%.
CC(=C1C(=O)c2ccccc2C1=O)N1CCN(CCN=Cc2c(O)n(C)c(=O)n(C)c2=O)CC1 showed an inhibition of 24.7%.
With C/C(CCc1c[nH]c2ccccc12)=N\O the inhibition was 12%.
In the case of COc1ccc(CCn2c(O)c(C=NCCCn3ccnc3)c(=O)[nH]c2=O)cc1OC, the inhibition is reported as 16.7%.
Work on CNC(=O)N(C)c1nnc(C(C)(C)C)s1 yielded an inhibition of -8.5%.
CCOC(=O)c1c(N)n(Cc2ccccc2)c2nc3ccccc3nc12 gave an inhibition of -1%.
In the case of N[C@@H](Cc1c[nH]c2ccccc12)c1nnc(SCc2c(F)cccc2Cl)o1, the inhibition is reported as 74.1% (active).
Work on CC(C)(C)c1ccc(CN2C(=O)CN=C(c3ccccc3)c3ccccc32)cc1 yielded an inhibition of 16.5%.
With CCOC(=O)CC1=C(C(=O)OCC)C2(C(=O)N1)C(C(=O)OC)=C(N)Oc1ccccc12 (stereo not given) the inhibition was 4.8%.
In the case of C[N+]12CN3CN(CN(C3)C1)C2, the inhibition is reported as -6.5%.
COc1ccc(C(=O)C2CN(C)CC2C(=O)c2ccc(OC)cc2)cc1 (stereo not given) was tested, and the inhibition was 8.9%.
With CC(=O)Nc1ccccc1C(=O)OCC(=O)c1cccc2ccccc12 the inhibition was 51.1% (active).
CCCCCCN=C(CC)c1c(O)n(CCCC)c(=O)[nH]c1=O was tested, and the inhibition was 73.6% (active).
Work on CC(=O)NC(=O)NC(C)Cc1ccccc1 (stereo not given) yielded an inhibition of -11.6%.
For CCN1CCN(C(=O)Cc2coc3cc(C)cc(C)c23)CC1, the inhibition was 89.1% (active).
With Cc1ccc2c(c1)C1CN(C)CCC1N2C(=O)Cn1nnc(-c2ccccc2F)n1 (stereo not given) the inhibition was 8.3%.
COC(=O)C(c1ccccc1)N1CCCCCC1 (stereo not given) gave an inhibition of 12.8%.
CCOC(=O)C1CN(C)CCC1=O (stereo not given) was tested, and the inhibition was -3.5%.
COc1ccccc1N1CCN(C(CNC(=O)Oc2ccccc2)c2cccnc2)CC1 (stereo not given) was tested, and the inhibition was 39.7%.
CSC1=NP(=S)(SC)N(C)c2nc3n(c21)CCC3 (stereo not given) gave an inhibition of 8.2%.
CCCCCn1c(=O)c(C(=O)Nc2c(C)n(C)n(-c3ccccc3)c2=O)c(O)c2ccccc21 gave an inhibition of 1.4%.
COC(=O)CN1C(=O)C2(C(C(=O)OC)=C(N)Oc3ccccc32)C2=C1CC(C)(C)CC2=O (stereo not given) was tested, and the inhibition was 18.2%.
For CC(=NC1CCN(Cc2ccccc2)CC1)c1c(O)n(C)c(=O)n(C)c1=O, the inhibition was 8.1%.
c1cncc(CNC2=NCCC2)c1 was tested, and the inhibition was -16.9%.
Cc1cccc(N2C(=O)NC(=O)/C(=C\c3cnn(-c4ccccc4)c3)C2=O)c1 gave an inhibition of -9.4%.
CNP1(NC)=Nc2nn(-c3ccccc3)c(N)c2C(c2ccccc2)=N1 was tested, and the inhibition was -1.8%.
Cn1c(O)c(C=NCCCC(=O)O)c(=O)n(C)c1=O showed an inhibition of -13.4%.
With CN1CCN(C(=O)COc2ccc(C(C)(C)C)cc2Br)CC1 the inhibition was 66.5% (active).
For OC(CNC1CCCCC1)c1ccccc1 (stereo not given), the inhibition was 58.5% (active).
With CCOC(=O)c1c(-c2ccccc2)oc2ccc(OC(=O)N(C)C)cc12 the inhibition was 60.7% (active).
In the case of O=C(c1cc2nc(-c3ccccc3)cc(-c3ccccc3)n2n1)N1CCC2(CC1)OCCO2, the inhibition is reported as 94% (active).
CCN(CC)C(=O)c1ccc(NC(=O)c2cc(-n3cnnc3)ccc2Cl)cc1 gave an inhibition of 11.1%.
In the case of CCNc1nc2[nH]c(=O)c3c(c2s1)OC(N)=C(C#N)C3c1cccs1 (stereo not given), the inhibition is reported as -19.6%.
For CCOc1ccc(CN(CCCl)CCCl)cc1C(=O)OC, the inhibition was 63.9% (active).
In the case of CCN(CC)CCOC(=O)c1cc2cc(COC)ccc2o1, the inhibition is reported as -6.5%.
For CC(=O)N1CN2CN(C(C)=O)CC(C(=O)c3ccc(Br)cc3)(C2)C1, the inhibition was -5.5%.
In the case of CCN(CC)P(=O)(Oc1cccc(C)c1)N(CC)CC, the inhibition is reported as 78.8% (active).
CCOC(=O)C1=C(C)OC(N)=C(C(=O)OC)C12C(=O)Nc1ccc(Br)cc12 (stereo not given) was tested, and the inhibition was 62.4% (active).
With C=CCN1C(=O)C2(C(C(=O)OCC)=C(N)Oc3c2c(=O)oc2ccccc32)c2ccccc21 (stereo not given) the inhibition was 88.5% (active).
In the case of Fc1ccc(N2CCN(Cc3ccc4c(c3)OCO4)CC2)cc1, the inhibition is reported as 22.5%.
Compound CC12CN3CC(C)(CN(C1)C3c1cccs1)C2 (stereo not given) has an inhibition of 7.6%.
For CCC/C(=N\O)c1c[nH]c2ccccc12, the inhibition was 72.6% (active).
Compound CN1CCC(N(C)Cc2cccnc2)CC1 has an inhibition of -0.7%.
Work on Cc1cc(OCc2cc(C(=O)O)oc2C)c2c3c(c(=O)oc2c1)CCCC3 yielded an inhibition of -33%.
COc1ccc(S(=O)(=O)NCc2ccc(C(=O)N3CCC4(CC3)OCCO4)cc2)cc1 showed an inhibition of -0.4%.
